Pf Dd2 inh = blocks in vitro growth of P. falciparum Dd2 | Potency, µM (doses to about 28.9 µM), most hits filed as inhibitors | hit rate 4.3% among 120,000 | P. falciparum Dd2 growth, SYBR Green, 72 h; active = well fitted inhibition curve with a large enough effect; note: nearly all actives have a fitted effect of over 65% in size
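Infected erythrocytes (Dd2, 0.3% parasitemia, 2.5% hematocrit final) are added to compound in RPMI-1640/Albumax II medium, grown 72 h at 37C in low oxygen, then lysed with saponin/Triton-X containing SYBR Green and read by fluorescence.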
Large screens that a line does not name were inactive. This is one part of a sample in which hits are shown more often than they occur.

COc1ccc(C(=O)N2CCCCCNC(=O)[C@@H]3CCCC[C@@H]32)c(OC)c1	none
O=C(NCCc1nc2ccccc2n1Cc1ccc(Cl)cc1)c1ccccc1	none
O=C(Cc1c(F)cccc1Cl)N1CCN(Cc2ccccc2)CC(O)C1 (stereo unspecified)	none
O=[S+]1([O-])NC2(CCN(CC3CCOCC3)CC2)COc2ccccc21	none
O=C(CCc1ccccc1)N1CCc2c([nH]c3ccccc23)C1c1ccc(F)cc1 (stereo unspecified)	Pf Dd2 inh 11µM
CCOCCCNC(=O)N1CCC(Cc2nc(-c3ccncc3)n[nH]2)CC1	none
COCC(=O)N1CCC(C(NC(=O)c2ccccc2)C(=O)N2CCCCC2)CC1 (stereo unspecified)	none
CCC1CN(C(=O)N2CCC(C(=O)NCCCc3ccccc3)CC2)c2cc(C)ccc2O1 (stereo unspecified)	none
CC1(C)[C@H]2CC[C@@H](CNC(=O)c3ccncc3)[C@@H]1C2	none
COCc1noc([C@@H]2CC(F)(F)CN2C(=O)Cc2ccc(F)cc2)n1	none
CCn1ncc(N2CCCC(CC(=O)NCc3cccc(Cl)c3)C2)cc1=O (stereo unspecified)	none
O=C(NC1CCCC1)c1cccc2c1CCN2S(=O)(=O)c1ccccc1F	none
O=C1CO[C@H]2CCN(CCCc3ccccc3)CC[C@@H]2N1Cc1ccccc1	Pf Dd2 inh 4µM
CN(Cc1cc(C2CC2)n[nH]1)c1nccc(-c2cccnc2)n1	none
CCS(=O)(=O)Nc1ccc(C2(C(=O)NCc3ccccc3)CCCCC2)cc1	none
Cc1ccc(C(=O)Nc2ccc(F)cc2)cc1S(=O)(=O)N1CCCCCC1	none
O=C(Nc1ccc([C@@H](O)[C@H]2COCC(=O)N2Cc2ccc(F)cc2)cc1)c1cccs1	none
Cc1nc(-c2ccco2)cc([C@H]2CN3CC[C@H]2C[C@@H]3CNS(=O)(=O)c2cccs2)n1	Pf Dd2 inh 7.1µM
Cc1cccc(CN2CC[C@@H]3OCC(=O)N(Cc4ccc(O)cc4)[C@H]3CC2)c1	none
C=CCOc1cccc(-c2nc(C(=O)Nc3ccc(F)cc3)cs2)c1	none
O=C(Cc1cccnc1)N1CCC(N2CC(OCC3CC3)C23CCCCC3)CC1 (stereo unspecified)	Pf Dd2 inh 7.9µM
CC(CCc1ccccc1)NC(=O)Cn1cccc1-c1nc(-c2ccccc2)no1 (stereo unspecified)	none
CC(C)CCN(C1CCOCC1)C1CCN(C(=O)c2ccc(F)cc2)CC1	none
CC(=O)c1ccc(NC(=O)OC[C@H]2C[C@@H]3CCN2C[C@@H]3c2cc(-c3cccs3)nn2C)cc1	none
COCC1CN(C2CCC2)CC12CCN(C(=O)Cc1ccccc1F)CC2 (stereo unspecified)	Pf Dd2 inh 5.6µM
O=C(Nc1cccc(C(F)(F)F)c1)O[C@@H]1CO[C@H]2[C@@H]1OC[C@@H]2n1cc(-c2ccccn2)nn1	Pf Dd2 inh 10µM
CCOc1cccc(C2c3c(oc4ccc(F)cc4c3=O)C(=O)N2CCc2ccc(OC)cc2)c1 (stereo unspecified)	none
CCN(CC)C(=O)c1ccc(Nc2nnc(-c3ccc(C)c(S(=O)(=O)NC)c3)c3ccccc23)cc1	Pf Dd2 inh 3.2µM
CC(=O)N[C@H]1CC[C@]2(C)CC[C@@H](C(C)C(=O)NC(C)C)[C@H](O)[C@H]2[C@@H]1C (stereo partly specified)	none
Cc1cc(C)n(C(C)C(=O)N2CCn3nc(Cc4ccccc4)cc3C2)n1 (stereo unspecified)	none
O=C(Nc1ccc(Br)cc1F)c1cc(S(=O)(=O)NC2CCCCC2)ccc1F	none
Cn1nccc1C(=O)N1CCC(N2CC(OCC3CC3)C23CCOCC3)CC1 (stereo unspecified)	none
Cc1ccc([S+](=O)([O-])N2CCC(N3CCCCCC3=O)CC2)cc1	none
CC(C)(C)OC(=O)N1CCC(c2c(C(=O)NCCN3CCCC3)cnn2-c2ccc(Cl)cc2)CC1	Pf Dd2 inh 7.1µM
CS(=O)(=O)Nc1ccc(C2(C(=O)NCc3ccc4c(c3)OCO4)CCCCC2)cc1	none
CC(=O)NC[C@H]1C[C@@H]2CCN1C[C@@H]2c1cc(-c2ccc(F)cc2)nc(C)n1	none
Cc1noc(C)c1C(=O)N1Cc2ccccc2OC2(CCN([S+](C)(=O)[O-])CC2)C1	none
CCCN1C(=O)c2[nH]nc(-c3cccc(OC)c3)c2C1c1ccccn1 (stereo unspecified)	none
CC[C@@]1(O)CCN(c2nc(N)c3cc(OC)c(OC)cc3n2)C[C@H]1O	none
Cc1c(C)n(Cc2ccccc2)c2ccc(C(=O)N3CCN(c4ccc(F)cc4)CC3)cc12	none
CN(Cc1cn(C)c2ccccc12)C1CCc2nn(CC3CC3)c(=O)n2CC1 (stereo unspecified)	Pf Dd2 inh 5µM
CCN1CCN(C(=O)c2cc(-c3ccccc3)cn2C)CC1	none
COc1ccc(-c2cc3ccc(O)c(CN4CCN(C)CC4)c3oc2=O)cc1OC	Pf Dd2 inh 11µM
COc1nc2c(cc1CNC(=O)c1ccc(F)cc1)C(=O)N(C1CCCC1)C2	none
COc1ccccc1Cn1c(C(C)NC(=O)OCc2ccccc2)nc2cccnc21 (stereo unspecified)	none
O=C1CC(c2noc(-c3cc(F)cc(F)c3)n2)CN1C1CCCCC1 (stereo unspecified)	none
Cc1noc(C)c1S(=O)(=O)NC1CCN(C(=O)N2CC3CC(C2)[C@H]2CCCC(=O)N2C3)CC1 (stereo partly specified)	none
O=C(Nc1ccc(C2(C(=O)NCc3ccc(F)cc3)CCCCC2)cc1)C1CC1	none
Cn1nc(-c2ccc3ccccc3c2)cc1[C@H]1CN2CC[C@H]1C[C@@H]2CNS(=O)(=O)c1cccs1	Pf Dd2 inh 13µM
O=C(NC1C[C@H]2CC[C@@H](C1)N2C(=O)Cc1ccccc1Cl)c1ccncc1 (stereo partly specified)	none
Cc1c(Cl)cccc1-n1ncc(C(=O)NCCN2CCN(C)CC2)c1C1CCN(C(=O)OC(C)(C)C)CC1	Pf Dd2 inh 11µM
Cc1nc2ccccc2n1Cc1cc(C(=O)N(C)CCOc2ccccc2)n[nH]1	none
COc1ccc2c(c1)C1(CCN(C(=O)COc3ccc(Cl)cc3)C1)C(=O)N2C (stereo unspecified)	Pf Dd2 inh 7.1µM
COc1ccc(-c2cc([C@H]3CN4CC[C@H]3C[C@@H]4COC(=O)NC3CCCCC3)nc(C)n2)cc1	none
CCOC(=O)C1=C(C)N(Cc2ccc(C(=O)N3CCCCC3)cc2)C(=O)CC1c1cccc(C)c1 (stereo unspecified)	Pf Dd2 inh 5µM
CC(C)CS(=O)(=O)N[C@@H]1C[C@H](Cn2cc(CN(C)C)nn2)[C@@H](O)[C@H]1O	none
CCOc1cc(C(=O)N2CCCN(c3cc(-c4ccc(F)cc4)[nH]n3)CC2)cc(OCC)c1OCC	none
O=C(C1CCOCC1)N1CCC(N2C(=O)C(O)C23CCCCC3)CC1 (stereo unspecified)	none
O=C(CN1CCSc2ccccc21)N1CCN(c2ccc(F)cc2)CC1	none
Cc1nc(-c2ccccc2)cc([C@H]2CN3CC[C@H]2C[C@@H]3CN(Cc2ccco2)Cc2ccco2)n1	Pf Dd2 inh 1.1µM
CC(C)NC(=O)c1nc(-c2cc(Cl)cc(Cl)c2)c2ccccn12	none
O=C(CCc1nnn2c1CN(C(=O)c1ccccc1F)CC2)NC1CC1	none
Cc1cccc(NC(=O)N2CC(Oc3ccc(-c4nc(-c5ccccc5)no4)cc3)C2)c1	none
COc1ccc(C(=O)N2CCC(C(NC(=O)c3ccccc3C)C(=O)NCC(C)C)CC2)cc1 (stereo unspecified)	none
COCCNC(=O)c1ccc(OC2CCN(CC3CCOC3)CC2)c(Cl)c1 (stereo unspecified)	none
